Activation data for 26 compounds are collected here from PubChem BioAssay AID493087 (The Scripps Research Institute Molecular Screening Center, 2011).

The structures appear in SMILES notation. Screen size: about 340,000 compounds; about 240 (0.071%) were called active. The full list was thinned out, with actives kept by preference. Values without a mark were called inactive.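 Rule for the calls: active = activation above the mean of all tested compounds plus 3 SD, set per screening campaign (cut at about 17% in these data); inactive = the rest.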

The target in this test is Insulin-degrading enzyme (Homo sapiens) (UniProt P14735). In words: human IDE activators in live cells, primary screen, fluorescence polarization, HEK cells, FAbeta-B substrate (AID 493087). The following applies: FAbeta-B cleavage, at 5.96 µM, hits give high values, 0% vehicle, 100% cell-free pure enzyme wells. (Fluorescence polarisation rises when a labelled molecule tumbles more slowly, as on binding a larger partner.)
Chain of Insulin-degrading enzyme (Homo sapiens) (P14735 whole entry, looked up): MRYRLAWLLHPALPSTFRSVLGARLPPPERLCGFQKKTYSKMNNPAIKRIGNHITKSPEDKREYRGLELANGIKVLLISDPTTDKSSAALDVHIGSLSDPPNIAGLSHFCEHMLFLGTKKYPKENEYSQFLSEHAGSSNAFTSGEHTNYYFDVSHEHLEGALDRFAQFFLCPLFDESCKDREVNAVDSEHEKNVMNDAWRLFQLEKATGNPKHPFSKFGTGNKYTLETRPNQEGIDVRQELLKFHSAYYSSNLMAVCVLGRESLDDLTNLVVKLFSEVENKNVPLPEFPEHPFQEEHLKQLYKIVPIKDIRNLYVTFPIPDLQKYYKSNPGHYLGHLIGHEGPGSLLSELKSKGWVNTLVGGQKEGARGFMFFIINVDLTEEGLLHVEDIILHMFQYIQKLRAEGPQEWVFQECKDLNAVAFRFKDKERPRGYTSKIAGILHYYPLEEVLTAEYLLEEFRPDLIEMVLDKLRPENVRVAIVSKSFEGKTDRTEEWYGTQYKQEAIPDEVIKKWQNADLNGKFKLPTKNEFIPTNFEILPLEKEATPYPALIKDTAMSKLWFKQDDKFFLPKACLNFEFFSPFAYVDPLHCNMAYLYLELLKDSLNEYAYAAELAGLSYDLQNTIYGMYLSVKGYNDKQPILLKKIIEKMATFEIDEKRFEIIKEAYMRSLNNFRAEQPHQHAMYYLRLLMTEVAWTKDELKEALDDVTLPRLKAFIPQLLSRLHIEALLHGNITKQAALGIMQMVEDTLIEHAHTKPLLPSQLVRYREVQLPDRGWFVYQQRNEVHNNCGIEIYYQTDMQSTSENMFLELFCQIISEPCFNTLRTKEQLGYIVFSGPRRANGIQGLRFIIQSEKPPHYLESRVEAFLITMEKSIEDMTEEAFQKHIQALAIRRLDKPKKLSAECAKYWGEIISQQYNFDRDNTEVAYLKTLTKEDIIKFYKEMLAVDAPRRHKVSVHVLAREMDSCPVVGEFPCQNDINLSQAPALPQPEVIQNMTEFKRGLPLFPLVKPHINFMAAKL
For the compound `Cc1cc2oc(C(=O)Nc3c(C)n(C)n(-c4ccccc4)c3=O)c(C)c2cc1Cl`, the activation was 1.29%.
The result for `OC(COc1ccccc1)CN1CCN(c2cccc(Cl)c2)CC1` (stereo unspecified) reads 5.12%.
Then `Cc1cc(=O)oc(C)c1C(=O)NCCN(C)Cc1ccccc1`, with -4.58%; and `C#CCOCCOCCOCCNc1nc(N2CCN(C(=O)CCCCCCCCCCNC(=O)[C@H](CCCCN)n3cc(C)nn3)CC2)nc(N2CCN(C(=O)CCCCCCCCCCNC(=O)[C@H](CO)n3cc(CCCSC)nn3)CC2)n1`, with 29.3% (active); and `O=C(O)CCc1cccnc1`, with 0.08%.
For `O=S(=O)(/C=C/c1ccccc1)NCCc1ccccn1`, the activation was 2.29%.
The result for `CC1=C(C)CC(C(=O)NNC(=O)c2csc3c2CCC(C(C)(C)C)C3)C(C(=O)O)C1` (stereo unspecified) reads 4.06%; that for `Oc1ccc(-c2nc3ccccc3nc2-c2ccc(O)cc2O)c(O)c1`, 3.04%.
The result for `C#CCOCCOCCOCCNc1nc(N2CCN(C(=O)[C@H](CCCCN)n3cc(CCC(=O)O)nn3)CC2)nc(N2CCN(C(=O)[C@H](CCCCN)n3cc(CC(C)O)nn3)CC2)n1` (stereo partly specified) reads -4.23%; that for `CCOc1cc(/C=C2\SC(N3CCCC(C)C3)=NC2=O)ccc1O` (stereo unspecified), -15.9%.
As to `O=C(O)CCn1cc(/C=C/C(=O)c2ccc(Cl)cc2)c(-c2cccc(Br)c2)n1`, the activation is 7.16%.
With `CC(=O)c1ccc(N2CCN(CC(O)c3ccccc3)CC2)cc1` (stereo unspecified), the activation is 3.22%.
The result for `CC(=O)N1c2ccc(S(=O)(=O)N3CCCC(C(=O)Nc4cccc(F)c4)C3)cc2CC1C` (stereo unspecified) reads 5.74%; that for `Fc1cccc(CSc2nnc3ccc(-c4ccncc4)nn23)c1`, 11%; that for `Cc1ccccc1CSCCNC(=O)c1ccc(N(C)S(=O)(=O)c2ccccc2)cc1`, 1.48%.
Then `COC1C(CO)OC(n2cnc3c(=S)nc(N)[nH]c32)C1O` (stereo unspecified), with -9.08%; and `O=C1OCC2=C1C(c1ccccc1)CC(=O)N2c1cccc(F)c1` (stereo unspecified), with 2.91%; and `Cc1ccc(S(=O)(=O)N2C[C@@H]3CCCC[C@@H]3[C@@H](C)[C@H]2c2cn(Cc3ccccc3)c3ccc(F)cc23)cc1`, with 0.65%.
As to `CC(=O)N1CCCc2cc(S(=O)(=O)N3CCCC(C(=O)N4CCN(c5cccc(Cl)c5)CC4)C3)ccc21` (stereo unspecified), the activation is 1.25%.
Then `CCOC(=O)C1CCCN(S(=O)(=O)c2ccc3c(c2)C(C)(C)C(=O)N3C)C1` (stereo unspecified), with 4.3%; and `CC(=O)c1cccc(-n2nnnc2SCC(=O)NNC(=O)C2CCCCC2)c1`, with 6.48%; and `O=C(NCCCn1ccnc1)C(=O)NCC1OCCN1S(=O)(=O)c1cc(F)ccc1F` (stereo unspecified), with 4.73%.
Then `CCOC(=O)c1cccc(NC(=O)CN2C(=O)C3CC=CCC3C2=O)c1` (stereo unspecified), with 1.23%; and `Cc1noc(C)c1C(=O)OC(C)C(=O)Nc1ccc2c(c1)OCO2` (stereo unspecified), with 0.42%; and `CCOc1ccc(S(=O)(=O)N2CCCCCC2)c2ccccc12`, with 7.79%.
Regarding `O=C(NCc1ccncc1)C(=O)NCC1OCCN1S(=O)(=O)c1ccc(Br)cc1` (stereo unspecified), the activation is 1.15%.
